Pf apPOL inh: Pf-apPOL DNA polymerase inhibition; Recombinant Pf-apPOL, molecular beacon fluorescence, 1.5 h; 210,000 compounds, 0.25% hits; inhibition, % at 10 µM
mHTT CaM bind: disrupts binding of mutant huntingtin to calmodulin; AlphaScreen His-mHTT/GST-CaM binding, luminescence; inhibition, % at 15 µM; 190,000 compounds, 3.6% hits; AID 1671202
Target sequence (P42858 whole entry, looked up, change not shown): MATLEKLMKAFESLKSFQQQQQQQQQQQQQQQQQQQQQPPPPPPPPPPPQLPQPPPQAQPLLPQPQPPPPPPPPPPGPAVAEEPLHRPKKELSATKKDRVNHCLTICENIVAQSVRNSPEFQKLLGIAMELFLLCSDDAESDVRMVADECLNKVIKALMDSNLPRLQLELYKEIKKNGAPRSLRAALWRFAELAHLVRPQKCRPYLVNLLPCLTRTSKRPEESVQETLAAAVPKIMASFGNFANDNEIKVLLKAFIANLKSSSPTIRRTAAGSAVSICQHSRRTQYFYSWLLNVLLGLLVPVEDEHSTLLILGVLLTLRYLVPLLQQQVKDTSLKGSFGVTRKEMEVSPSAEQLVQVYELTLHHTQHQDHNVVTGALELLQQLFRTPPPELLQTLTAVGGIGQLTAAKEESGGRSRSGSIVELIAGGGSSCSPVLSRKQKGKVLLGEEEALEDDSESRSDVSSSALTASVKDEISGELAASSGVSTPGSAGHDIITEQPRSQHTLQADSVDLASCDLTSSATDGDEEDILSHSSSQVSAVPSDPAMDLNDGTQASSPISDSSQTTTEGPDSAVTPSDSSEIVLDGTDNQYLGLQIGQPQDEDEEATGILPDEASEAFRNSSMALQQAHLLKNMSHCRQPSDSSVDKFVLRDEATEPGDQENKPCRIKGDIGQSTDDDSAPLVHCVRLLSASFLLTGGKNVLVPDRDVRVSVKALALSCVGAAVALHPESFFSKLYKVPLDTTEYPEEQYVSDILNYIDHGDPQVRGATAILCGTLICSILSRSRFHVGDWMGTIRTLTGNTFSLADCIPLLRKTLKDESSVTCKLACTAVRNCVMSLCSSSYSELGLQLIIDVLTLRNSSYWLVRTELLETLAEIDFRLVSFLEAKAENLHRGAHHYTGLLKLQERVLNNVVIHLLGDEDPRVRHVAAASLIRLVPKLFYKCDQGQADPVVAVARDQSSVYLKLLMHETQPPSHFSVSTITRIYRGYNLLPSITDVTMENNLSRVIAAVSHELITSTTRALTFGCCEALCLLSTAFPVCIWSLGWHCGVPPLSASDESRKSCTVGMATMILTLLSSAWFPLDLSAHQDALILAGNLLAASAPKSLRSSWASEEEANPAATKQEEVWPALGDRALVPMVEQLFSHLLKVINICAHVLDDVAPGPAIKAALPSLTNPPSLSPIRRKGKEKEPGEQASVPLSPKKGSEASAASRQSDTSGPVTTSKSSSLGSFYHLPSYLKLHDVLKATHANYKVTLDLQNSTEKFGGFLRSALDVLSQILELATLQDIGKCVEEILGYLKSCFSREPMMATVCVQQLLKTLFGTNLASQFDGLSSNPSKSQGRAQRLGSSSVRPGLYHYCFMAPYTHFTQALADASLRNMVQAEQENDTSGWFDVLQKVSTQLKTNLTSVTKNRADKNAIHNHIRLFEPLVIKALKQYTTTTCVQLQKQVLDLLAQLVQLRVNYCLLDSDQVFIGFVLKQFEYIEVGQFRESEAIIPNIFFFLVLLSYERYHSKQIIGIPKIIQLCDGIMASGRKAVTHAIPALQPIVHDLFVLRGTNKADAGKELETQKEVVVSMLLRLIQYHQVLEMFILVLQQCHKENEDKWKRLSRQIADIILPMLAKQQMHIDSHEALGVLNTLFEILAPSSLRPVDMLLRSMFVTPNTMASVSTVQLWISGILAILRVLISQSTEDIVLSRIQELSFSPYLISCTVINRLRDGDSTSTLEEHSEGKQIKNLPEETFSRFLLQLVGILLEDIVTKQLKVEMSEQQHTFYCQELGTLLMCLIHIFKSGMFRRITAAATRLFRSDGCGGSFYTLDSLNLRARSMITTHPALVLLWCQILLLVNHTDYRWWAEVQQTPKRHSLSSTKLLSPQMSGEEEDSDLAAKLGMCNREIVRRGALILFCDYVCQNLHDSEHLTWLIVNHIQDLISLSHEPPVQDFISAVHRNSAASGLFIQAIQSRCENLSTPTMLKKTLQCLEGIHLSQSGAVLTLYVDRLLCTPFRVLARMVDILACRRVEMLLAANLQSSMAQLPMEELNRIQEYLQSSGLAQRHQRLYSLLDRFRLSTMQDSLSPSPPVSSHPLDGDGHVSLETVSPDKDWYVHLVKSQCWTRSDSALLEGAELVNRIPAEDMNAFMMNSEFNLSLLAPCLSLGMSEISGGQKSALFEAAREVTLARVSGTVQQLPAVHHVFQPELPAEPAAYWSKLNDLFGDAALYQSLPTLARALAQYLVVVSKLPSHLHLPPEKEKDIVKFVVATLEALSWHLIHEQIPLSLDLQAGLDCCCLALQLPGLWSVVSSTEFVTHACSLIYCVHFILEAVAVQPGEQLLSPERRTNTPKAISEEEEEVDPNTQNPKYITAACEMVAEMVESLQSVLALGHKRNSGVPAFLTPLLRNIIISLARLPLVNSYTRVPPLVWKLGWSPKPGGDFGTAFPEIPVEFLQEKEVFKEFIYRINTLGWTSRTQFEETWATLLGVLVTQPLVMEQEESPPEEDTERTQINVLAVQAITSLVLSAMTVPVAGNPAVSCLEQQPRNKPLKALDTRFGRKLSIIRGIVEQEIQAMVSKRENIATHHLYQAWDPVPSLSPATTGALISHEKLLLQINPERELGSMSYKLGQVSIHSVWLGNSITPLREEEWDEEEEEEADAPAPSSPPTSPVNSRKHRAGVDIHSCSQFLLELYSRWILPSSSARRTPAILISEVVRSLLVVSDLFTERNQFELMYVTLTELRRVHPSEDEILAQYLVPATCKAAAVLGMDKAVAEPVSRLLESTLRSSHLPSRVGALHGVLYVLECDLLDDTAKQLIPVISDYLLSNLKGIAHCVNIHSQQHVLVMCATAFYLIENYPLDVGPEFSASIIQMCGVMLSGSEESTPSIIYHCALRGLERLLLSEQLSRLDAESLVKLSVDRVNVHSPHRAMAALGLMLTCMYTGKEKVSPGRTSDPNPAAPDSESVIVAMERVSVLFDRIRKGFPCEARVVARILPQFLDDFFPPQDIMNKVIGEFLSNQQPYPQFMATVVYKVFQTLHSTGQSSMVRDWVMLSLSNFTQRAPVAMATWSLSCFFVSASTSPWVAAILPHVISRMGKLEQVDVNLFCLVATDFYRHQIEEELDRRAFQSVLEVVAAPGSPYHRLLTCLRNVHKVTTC
Each line names hits and unclear results; the compound was inactive in the other large screens; ! = not confirmed by another sample. Shown is part of a subset that was picked to be rich in hits. Cut-off read from the data, not from the text of the source: active = inhibition above about 50%; inactive = the rest.

Cc1nc(-c2ccccc2)sc1C(=O)Nc1ccccc1	none
Cc1ccnc(N2CCC(C(=O)NCC3CCN(Cc4cccc(Cl)c4)CC3)CC2)n1	none
Oc1oc(-c2ccccc2)nc1C=Nc1ccc(Cl)cc1	none
Cc1cc(C)n2nc(S(=O)(=O)Nc3c(Cl)nc(C)c(Cl)c3C)nc2n1	none
Cc1ccc(NC(=O)CN2CCC3(CC2)N=C(c2ccccc2)C(=O)N3)c(C)c1	mHTT CaM bind 56
CCCCNC(=O)c1cnn2c(C)c(Cc3ccc(F)cc3)c(C)nc12	none
COc1cc2c(cc1OC)C(C(=O)N(C)C1CCCCC1)C(c1cccs1)N(C)C2=O (stereo unspecified)	none
COc1ccc(NC(=O)c2ccc(-c3ccc(Cl)cc3)o2)cc1OC	mHTT CaM bind 59
Nc1sc(SCC(=O)Nc2ccc3c(c2)OCO3)nc1-c1ccccc1	mHTT CaM bind 78
CCC1SC(=NC(=O)C(Cc2ccccc2)N2C(=O)c3ccccc3C2=O)NC1=O (stereo unspecified)	none
COc1ccc(NC(=O)c2ccc(-c3cccc(Cl)c3)o2)cc1OC	none
Cc1ccc(C(=O)Nc2c3c(nn2-c2ccccc2C)CSC3)cc1C	mHTT CaM bind 62.0
Nc1ncnc(Sc2nc3ccccc3[nH]2)c1[N+](=O)[O-]	mHTT CaM bind 79
CC(C)(C)C(=O)Nc1nnc(C2CC(=O)N(c3ccccc3)C2)o1 (stereo unspecified)	none
Nc1ncc(C2=C(Cl)C(O)C(Cl)=C(Cl)C2O)s1 (stereo unspecified)	mHTT CaM bind 100
O=C(CSc1ccncc1)N1CCCn2nc(-c3ccc(Cl)cc3)cc2C1	none
Cc1nc(N)sc1-c1csc(Nc2ccccc2)n1	mHTT CaM bind 89
CCOc1ccc(-c2c(C#N)c(N)nc(SCC(=O)c3ccc(OC)cc3)c2C#N)cc1	none
CC(=O)Nc1nc(C)c(-c2csc(Nc3ccccn3)n2)s1	mHTT CaM bind 54
Cc1cc(O)cc2c1C(=O)C(=Cc1cccs1)O2	none
O=C(Nc1sc2c(c1C(=O)Nc1ccc(Br)cc1)CCCCC2)c1cccnc1	none
CN1CCN(C(=O)NC23CC4CC(CC(C4)C2)C3)CC1	none
Cc1cc(Cl)cc2c3c([nH]c12)CCC(NC(=O)CC1CC1)C3 (stereo unspecified)	mHTT CaM bind 90
Cc1ccc(S(=O)(=O)N2CCC(=O)N([C@H](COCc3ccc(C(F)(F)F)cc3)Cc3ccccc3)CC2)cc1	none
COc1ccccc1NC(=O)c1c(NCc2cccc(F)c2)sc2c1CCC2	mHTT CaM bind 63.0
O=C1c2ccccc2C(=O)c2c1ccc(C(=O)N1CCC3(CC1)OCCO3)c2NCCO	none
CN1CC(=Cc2ccco2)C(=O)C(=Cc2ccco2)C1	Pf apPOL inh 71 (no result: mHTT CaM bind)
COc1ccc(C2=NN(CCC(=O)NC(C)c3ccccc3)C(=O)CC2)cc1 (stereo unspecified)	none
CCC1CCCCN1S(=O)(=O)c1ccc(F)c(C(=O)Nc2ccc(C)c(Cl)c2)c1 (stereo unspecified)	none
O=[N+]([O-])c1cc(C(F)(F)F)cc([N+](=O)[O-])c1NCc1c(Cl)cccc1Oc1ccccc1	none (no result: mHTT CaM bind)
COc1ccc(S(=O)(=O)n2cc([N+](=O)[O-])cn2)cc1OC	mHTT CaM bind 100.0
Cc1ccc2[nH]c3c(c2c1)CN(C)CC3	none
N#Cc1c(N)nc2sc(C(=O)c3ccc(Cl)cc3)c(N)c2c1-c1ccc(O)cc1	mHTT CaM bind 83
O=[N+]([O-])c1coc2c(Cl)c(Cl)c(O)cc12	none (no result: Pf apPOL inh)
CCC(=O)NC(c1ccc(C)cc1)c1cc([N+](=O)[O-])c2cccnc2c1O (stereo unspecified)	mHTT CaM bind 100
CCc1onc(C)c1C1CCCN1C(=O)c1cc(-c2ccc(OC)c(OC)c2)on1 (stereo unspecified)	none
Cn1ccc2c(N3CCCCCC3)cc3c(c21)C1CCC3O1 (stereo unspecified)	mHTT CaM bind 66.2
O=C(NNC(=O)c1csc(COc2ccc(C3SCCS3)cc2)n1)c1ccc(Cl)cc1	none (no result: mHTT CaM bind)
O=C1C2CC(Br)C(Br)CC2C(=O)N1CC1CCCO1 (stereo unspecified)	none
O=C1CC(c2ccccc2F)c2c(n[nH]c2-c2ccccc2)N1 (stereo unspecified)	none
CC(=O)C1=C(O)C(=O)N(c2ccccn2)C1c1ccc([N+](=O)[O-])cc1 (stereo unspecified)	none
CCc1ccc(C2CC(c3cccc(OC)c3OC)n3nnnc3N2)cc1 (stereo unspecified)	none
COc1ccc(-c2cc3n(n2)CCCN(Cc2ccccc2C)C3)cc1OC	mHTT CaM bind 73
O=C(Nc1ccc(F)c(Cl)c1)c1cc(I)ccc1Cl	none
CCc1ccccc1NC(=O)CSCc1cccc(Br)c1	none
CC(C)CN1CCn2cc(C(=O)N3CCN(c4ccccc4Cl)CC3)nc2C1	none
CCOc1ccccc1NC(=O)c1cc(S(=O)(=O)N(C)Cc2ccccc2)ccc1F	none
CC(C)(C)N1COc2ccc3c4c(oc3c2C1)C(=O)c1ccccc1C4=O	none
CCN1CCN(Cc2c(O)ccc3c2OC(=CC=Cc2ccccc2)C3=O)CC1	none
O=C(CSc1nc2sc3c(c2c(=O)[nH]1)CCC3)NCc1ccccn1	none
O=C(Nc1ccc(NC(=O)c2ccc(Br)o2)cc1)c1ccccc1	none
COc1cccc(CNCc2ccccc2[N+](=O)[O-])c1OC	none
COc1ccc(-c2csc(NC(=O)c3cccs3)n2)cc1	none
O=C(Nc1nccn(-c2cccc(Cl)c2)c1=O)c1ccccn1	none
COc1cccc(CNC(=O)c2nc(C)oc2C)c1	none
CCc1cccc(C)c1NC(=O)c1sc2[nH]c(=O)c(C(=O)O)cc2c1N	none
COc1ccc(Cl)cc1/C=C/c1ccc2cccc(O)c2n1	mHTT CaM bind 52
COc1cccc(C=C2Oc3c(ccc4c3CN(Cc3ccncc3)CO4)C2=O)c1	none
CCC1=NN(C(=O)Cc2ccc(OC)cc2)C(O)(C(F)(F)F)C1 (stereo unspecified)	none
Cc1ccccc1N=C1Nc2ccccc2N[C@]12C[C@H]1CCCC(=O)N3CC[C@@H](C2)[C@@H]13	none
Cc1c(Cl)cccc1NC(=O)Cn1[nH]c2c(cnc3ccc(F)cc32)c1=O	mHTT CaM bind 58.0
O=C(COc1ccccc1)Nc1nnc(CSc2ccccc2)o1	none
O=C(c1ccc([N+](=O)[O-])o1)N1CCC(Cn2cnc3ccccc32)CC1	none
CC(C)(C)C1=CC(=NS(=O)(=O)c2ccc(F)cc2)C=C(C(C)(C)C)C1=O	none
COc1ccc(C2=N/C(=C\c3ccc([N+](=O)[O-])cc3)C(=O)O2)cc1OC	none
COc1ccc(N2CCN(C(=O)CN(C)S(=O)(=O)c3ccc(Cl)cc3)CC2)cc1	Pf apPOL inh 89
Cc1ccc(C(=O)Nc2c3c(nn2-c2ccccc2C)CSC3)cc1	none
COc1ccc(-c2cc(-c3ccccc3)nc(NN)n2)cc1OC	mHTT CaM bind 63
OC(COCc1ccc(Cl)cc1)CN1CCOCC1 (stereo unspecified)	none
Cc1noc(-c2cccnc2)c1C(=O)N1CCC(Cc2ccccc2)CC1	none
CC(=O)Nc1ccc(S(=O)(=O)Nc2ccc(Nc3ccccc3)cc2)cc1	mHTT CaM bind 83
COc1ccc(C2=NC3(CCNCC3)NC(c3cc(Br)ccc3O)C2)cc1 (stereo unspecified)	mHTT CaM bind 70.5
COc1cccc(C2CC(c3ccc(C)c(C)c3)Nc3ncnn32)c1OC (stereo unspecified)	mHTT CaM bind 53
O=C(COc1ccccc1Br)Nc1ccc(Cl)c(C(F)(F)F)c1	Pf apPOL inh 70.6
OC[C@@H]1[C@@H](c2ccccc2)C(c2cccc(Cl)c2)=NN1c1ccccc1	mHTT CaM bind 59.4
CC(C)(Cc1c(C(=O)O)cnn1-c1ccccc1)C(=O)Nc1ccccc1	none
CC(C)N1CCC2(CC1)N=C(c1cc(Cl)ccc1O)CC(c1ccccc1O)N2 (stereo unspecified)	none
COc1ccc(C2/C=C\CN(CC3CC3)[C@@H](Cc3ccccc3)C(=O)N2Cc2ccc(F)cc2)cc1 (stereo partly specified)	none
